This note sets out measurements from article PMC5540273 (PLoS ONE, 2017).

Among the test systems are INSRR; INSR; IRAK1; IRAK3; IRAK4; ITK; KIT-autoinhibited; KIT; LATS1; LATS2.
Holding throughout (conditions): concentration: 1 μM, replicates: in singlicate; n = 1
The test system of the next assay is T1, IKK-alpha.
T1 construct: gene CHUK

The test system of a further assay is T2, IKK-beta.
T2 construct: gene IKBKB

The test system of another assay is T3, IKK-epsilon.
T3 construct: gene IKBKE

In assay [1] the test system is JAK1(JH1domain-catalytic).
The subject of assay [2] is JAK1(JH2domain-pseudokinase).
In assay [3] the test system is JAK2(JH1domain-catalytic).
The test system of assay [4] is JAK3(JH1domain-catalytic).
In another assay the test system is T4, JNK1.
T4 construct: gene MAPK8

A further assay deals with T5, JNK2.
T5 construct: gene MAPK9

The next assay concerns T6, JNK3.
T6 construct: gene MAPK10
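Also: KINOMEscan kinase panel screen.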

As for `Cc1ccc(C(=O)Nc2ccc(Nc3ccnc4cc(-c5nccs5)ccc34)cc2O)cc1.Cl` [GW494702], the “%Inh” value in the assay on IKK-alpha was found to be 20%; in the assay on IKK-beta, 7%; in the assay with IKK-epsilon, 0%; with INSRR, 1%; with INSR it was 100%; in the assay with IRAK1, 22%. Moreover, the “%Inh” value in the assay with IRAK3 was 2%; in the assay on IRAK4, 5%; with ITK it was 0%; in assay [1], 0%; in assay [2], 0%; in assay [3], 25%. In addition, the “%Inh” value in assay [4] amounted to 0%; in the assay on JNK1, 18%; in the assay with JNK2, 3%; in the assay on JNK3, 9%; in the assay with KIT-autoinhibited it was 0%; with KIT it was 73%. The “%Inh” value in the assay on LATS1 and in the assay on LATS2 was 0% each time.

Take `CC(=O)N1CCN(c2ccc(Nc3nccc(-c4sc(C(C)C)nc4-c4cccc(NS(=O)(=O)c5cccc(Cl)c5)c4)n3)cn2)CC1` [GSK1660437]: the “%Inh” value in the assay with IKK-alpha was 0%; with IKK-beta, 0%; in the assay with IKK-epsilon it was 20%; in the assay with INSRR, 25%; with INSR, 8%; with IRAK1, 0%. Besides, the “%Inh” value in the assay with IRAK3 was determined as 0%; in the assay with IRAK4 it was 0%; with ITK, 20%; in [1] it was 0%; in [2], 0%; in [3], 40%. Moreover, the “%Inh” value in assay [4] is reported as 82%; in the assay on JNK1, 13%; with JNK2, 16%; with JNK3, 11%; in the assay on KIT-autoinhibited, 0%; in the assay with KIT, 96.1%. The “%Inh” value in the assay with LATS1 and with LATS2 was 0% throughout.

As to `O=C(Nc1n[nH]c2nc(-c3ccc(O)cc3)ccc12)C1CC1` [SB-710363], the “%Inh” value in the assay on IKK-alpha is given as 0%; in the assay on IKK-beta, 0%; in the assay with IKK-epsilon it was 7%; with INSRR, 0%; in the assay with INSR it was 0%; with IRAK1 it was 0%. The “%Inh” value in the assay with IRAK3 is reported as 0%; with IRAK4, 0%; in the assay on ITK, 0%; in [1], 6%; in [2], 33%; in [3], 53%. Moreover, the “%Inh” value stood at 62% in assay [4]; 25% with JNK1; 13% with JNK2; 2% in the assay with JNK3; 0% in the assay with KIT-autoinhibited; 12% in the assay on KIT. In addition, the “%Inh” value was determined as 17% in the assay on LATS1 and 10% in the assay with LATS2.

On to `NCCCC(NC(=O)c1cc(Br)c(-c2ccnc3[nH]ccc23)s1)c1ccccc1.O=C(O)C(F)(F)F.O=C(O)C(F)(F)F` (stereo not shown) [GSK1287544], for which the “%Inh” value with IKK-alpha was 48%; in the assay with IKK-beta, 58%; in the assay on IKK-epsilon it was 0%; with INSRR it was 1%; with INSR, 0%; in the assay on IRAK1 it was 94.8%. The “%Inh” value in the assay on IRAK3 came out at 0%; in the assay on IRAK4, 7%; in the assay with ITK it was 12%; in assay [1], 72%; in assay [2] it was 0%; in [3], 91.3%. Further, the “%Inh” value in [4] is reported as 87%; in the assay with JNK1, 36%; in the assay with JNK2, 22%; in the assay with JNK3, 19%; in the assay on KIT-autoinhibited, 0%; in the assay on KIT, 22%. Further, the “%Inh” value came out at 66% with LATS1 and 89% in the assay on LATS2.

For `Nc1n[nH]c2cnc(-c3ccccc3)cc12` [SB-642124], the “%Inh” value in the assay on IKK-alpha came out at 55%; with IKK-beta it was 64%; in the assay on IKK-epsilon, 13%; in the assay with INSRR, 100%; in the assay with INSR, 0%; in the assay on IRAK1, 49%. In addition, the “%Inh” value was 3% in the assay on IRAK3; 32% with IRAK4; 13% with ITK; 37% in assay [1]; 0% in [2]; 75% in assay [3]. Moreover, the “%Inh” value in assay [4] is on record as 91%; in the assay on JNK1, 13%; with JNK2 it was 0%; in the assay with JNK3, 6%; in the assay on KIT-autoinhibited it was 12%; in the assay on KIT, 0%. Moreover, the “%Inh” value in the assay on LATS1 is on record as 0%; with LATS2 it was 2%.

As for `COc1cccc(C(=O)Nc2cccc(Oc3ccc4nc(NC(=O)C5CC5)cn4n3)c2)c1`, the “%Inh” value in the assay on IKK-alpha was found to be 0%; with IKK-beta it was 2%; in the assay with IKK-epsilon, 0%; in the assay with INSRR, 0%; in the assay on INSR, 0%; in the assay with IRAK1, 0%. Further, the “%Inh” value is reported as 37% in the assay on IRAK3; 0% in the assay with IRAK4; 20% in the assay with ITK; 15% in [1]; 8% in assay [2]; 13% in assay [3]. The “%Inh” value in assay [4] stood at 0%; with JNK1 it was 0%; in the assay with JNK2, 10%; in the assay with JNK3, 0%; in the assay on KIT-autoinhibited, 99.7%; in the assay with KIT, 100%. The “%Inh” value with LATS1 and in the assay with LATS2 was 0% throughout.

For the compound `CCS(=O)(=O)c1ccc(OC)c(Nc2nccc(-c3c(-c4cccc(NC(=O)c5c(F)cccc5F)c4)nn4ncccc34)n2)c1` [GSK326180], the “%Inh” value in the assay with IKK-alpha was 27%; with IKK-beta, 27%; in the assay on IKK-epsilon, 13%; in the assay on INSRR, 21%; with INSR, 45%; with IRAK1, 28%. The “%Inh” value amounted to 1% in the assay with IRAK3; 29% with IRAK4; 5% in the assay with ITK; 20% in assay [1]; 0% in assay [2]; 0% in [3]. Also, the “%Inh” value in [4] is 0%; in the assay with JNK1, 32%; in the assay on JNK2, 68%; with JNK3, 46%; with KIT-autoinhibited it was 0%; in the assay on KIT it was 32%. For the same compound, the figures for the “%Inh” value in the assay with LATS1 and in the assay on LATS2 were 0% and 2%, respectively.

Turning to `COc1cc(Nc2nccc(N3CCC(NC(=O)Nc4cccc(C(C)=O)c4)C3)n2)cc(OC)c1OC` (stereo not shown) [GSK1379753], the “%Inh” value in the assay on IKK-alpha was 0%; in the assay on IKK-beta, 10%; in the assay on IKK-epsilon it was 20%; in the assay with INSRR it was 0%; in the assay with INSR, 1%; in the assay with IRAK1, 77%. Moreover, the “%Inh” value in the assay with IRAK3 is 86%; with IRAK4, 40%; with ITK it was 34%; in assay [1] it was 0%; in [2], 11%; in assay [3], 91.4%. Moreover, the “%Inh” value is 0% in assay [4]; 41% in the assay on JNK1; 29% with JNK2; 49% with JNK3; 0% in the assay on KIT-autoinhibited; 86% in the assay with KIT. For the same compound, the “%Inh” value in the assay with LATS1 and with LATS2 was 0% each time.
